Drawing on ChEMBL document CHEMBL2218924, “A broad activity screen in support of a chemogenomic map for kinase signalling research and drug discovery” (Biochem J, 2013), this text covers residual activity for 34 compounds.

Proto-oncogene tyrosine-protein kinase ROS (Homo sapiens), sequence (P08922 whole entry): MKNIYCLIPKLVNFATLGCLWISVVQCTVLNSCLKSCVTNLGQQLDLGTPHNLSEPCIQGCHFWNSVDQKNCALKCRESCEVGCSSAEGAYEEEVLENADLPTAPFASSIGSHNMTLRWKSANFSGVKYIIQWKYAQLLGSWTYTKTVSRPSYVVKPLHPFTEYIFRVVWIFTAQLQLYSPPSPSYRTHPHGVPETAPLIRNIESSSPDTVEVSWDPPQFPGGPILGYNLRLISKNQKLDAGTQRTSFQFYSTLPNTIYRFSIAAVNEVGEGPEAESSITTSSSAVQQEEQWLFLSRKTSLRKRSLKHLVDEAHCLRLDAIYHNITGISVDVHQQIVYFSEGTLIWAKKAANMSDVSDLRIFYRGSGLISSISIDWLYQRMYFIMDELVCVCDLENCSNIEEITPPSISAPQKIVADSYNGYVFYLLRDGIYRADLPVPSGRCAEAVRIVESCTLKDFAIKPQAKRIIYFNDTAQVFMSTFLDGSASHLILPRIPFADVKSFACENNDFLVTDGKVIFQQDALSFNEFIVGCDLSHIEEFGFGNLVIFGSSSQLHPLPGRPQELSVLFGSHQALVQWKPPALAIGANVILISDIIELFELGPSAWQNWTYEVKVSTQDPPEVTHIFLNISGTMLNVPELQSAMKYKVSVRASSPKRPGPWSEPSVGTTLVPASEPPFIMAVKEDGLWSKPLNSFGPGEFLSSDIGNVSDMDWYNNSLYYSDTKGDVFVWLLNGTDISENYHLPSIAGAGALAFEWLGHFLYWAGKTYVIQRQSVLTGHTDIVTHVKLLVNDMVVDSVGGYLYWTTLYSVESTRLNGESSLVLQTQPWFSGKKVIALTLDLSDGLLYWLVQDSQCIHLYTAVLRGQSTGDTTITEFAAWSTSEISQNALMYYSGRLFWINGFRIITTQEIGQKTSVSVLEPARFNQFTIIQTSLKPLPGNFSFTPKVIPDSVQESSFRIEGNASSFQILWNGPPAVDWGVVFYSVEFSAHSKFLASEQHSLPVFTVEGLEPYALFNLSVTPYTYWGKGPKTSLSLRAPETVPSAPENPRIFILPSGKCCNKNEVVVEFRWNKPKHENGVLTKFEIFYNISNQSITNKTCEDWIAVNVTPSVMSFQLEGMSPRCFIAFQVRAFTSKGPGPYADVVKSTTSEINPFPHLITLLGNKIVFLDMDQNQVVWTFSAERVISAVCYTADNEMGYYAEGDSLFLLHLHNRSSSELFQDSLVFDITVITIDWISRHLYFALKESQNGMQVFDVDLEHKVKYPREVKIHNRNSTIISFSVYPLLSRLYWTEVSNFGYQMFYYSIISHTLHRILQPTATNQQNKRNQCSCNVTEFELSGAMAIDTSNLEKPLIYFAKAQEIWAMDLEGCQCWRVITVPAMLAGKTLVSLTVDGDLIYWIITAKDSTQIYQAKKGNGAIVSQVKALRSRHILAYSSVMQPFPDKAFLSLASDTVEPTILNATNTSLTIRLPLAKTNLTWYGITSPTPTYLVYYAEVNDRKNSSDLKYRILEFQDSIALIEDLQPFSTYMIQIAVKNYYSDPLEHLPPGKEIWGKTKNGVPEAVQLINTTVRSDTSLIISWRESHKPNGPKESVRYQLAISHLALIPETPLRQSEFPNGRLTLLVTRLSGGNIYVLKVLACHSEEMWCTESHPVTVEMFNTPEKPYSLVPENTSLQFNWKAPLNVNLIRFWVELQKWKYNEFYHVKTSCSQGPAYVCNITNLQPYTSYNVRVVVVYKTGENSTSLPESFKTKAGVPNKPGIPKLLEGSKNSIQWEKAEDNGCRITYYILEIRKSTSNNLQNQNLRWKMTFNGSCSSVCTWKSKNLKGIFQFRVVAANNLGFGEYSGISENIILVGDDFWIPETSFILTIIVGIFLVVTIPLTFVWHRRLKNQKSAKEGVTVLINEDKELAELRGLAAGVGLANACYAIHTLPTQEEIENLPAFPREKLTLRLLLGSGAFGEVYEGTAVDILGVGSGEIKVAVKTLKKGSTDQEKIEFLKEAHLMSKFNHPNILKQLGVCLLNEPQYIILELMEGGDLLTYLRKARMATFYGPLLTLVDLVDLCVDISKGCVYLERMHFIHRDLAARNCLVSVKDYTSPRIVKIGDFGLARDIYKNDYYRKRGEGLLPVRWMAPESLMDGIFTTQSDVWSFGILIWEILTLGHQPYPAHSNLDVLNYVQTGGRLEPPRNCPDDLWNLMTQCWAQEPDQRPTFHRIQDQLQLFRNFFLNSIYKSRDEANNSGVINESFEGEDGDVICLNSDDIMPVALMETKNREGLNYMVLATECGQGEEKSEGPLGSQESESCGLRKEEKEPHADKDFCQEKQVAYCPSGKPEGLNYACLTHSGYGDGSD

The target of the first assay is Macrophage-stimulating protein receptor (Homo sapiens) (UniProt Q04912). The settings on record: at 10 µM.
Macrophage-stimulating protein receptor (Homo sapiens), sequence (Q04912 25-304 limits assumed): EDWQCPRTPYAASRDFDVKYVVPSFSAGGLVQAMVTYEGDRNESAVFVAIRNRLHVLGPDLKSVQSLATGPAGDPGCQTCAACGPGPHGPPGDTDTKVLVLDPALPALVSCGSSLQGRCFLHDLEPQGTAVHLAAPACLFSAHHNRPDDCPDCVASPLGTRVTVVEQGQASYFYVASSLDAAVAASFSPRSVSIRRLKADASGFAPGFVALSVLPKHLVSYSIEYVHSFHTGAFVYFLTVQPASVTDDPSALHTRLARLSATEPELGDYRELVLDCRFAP
Macrophage-stimulating protein receptor (Homo sapiens), sequence (Q04912 310-1400 limits assumed): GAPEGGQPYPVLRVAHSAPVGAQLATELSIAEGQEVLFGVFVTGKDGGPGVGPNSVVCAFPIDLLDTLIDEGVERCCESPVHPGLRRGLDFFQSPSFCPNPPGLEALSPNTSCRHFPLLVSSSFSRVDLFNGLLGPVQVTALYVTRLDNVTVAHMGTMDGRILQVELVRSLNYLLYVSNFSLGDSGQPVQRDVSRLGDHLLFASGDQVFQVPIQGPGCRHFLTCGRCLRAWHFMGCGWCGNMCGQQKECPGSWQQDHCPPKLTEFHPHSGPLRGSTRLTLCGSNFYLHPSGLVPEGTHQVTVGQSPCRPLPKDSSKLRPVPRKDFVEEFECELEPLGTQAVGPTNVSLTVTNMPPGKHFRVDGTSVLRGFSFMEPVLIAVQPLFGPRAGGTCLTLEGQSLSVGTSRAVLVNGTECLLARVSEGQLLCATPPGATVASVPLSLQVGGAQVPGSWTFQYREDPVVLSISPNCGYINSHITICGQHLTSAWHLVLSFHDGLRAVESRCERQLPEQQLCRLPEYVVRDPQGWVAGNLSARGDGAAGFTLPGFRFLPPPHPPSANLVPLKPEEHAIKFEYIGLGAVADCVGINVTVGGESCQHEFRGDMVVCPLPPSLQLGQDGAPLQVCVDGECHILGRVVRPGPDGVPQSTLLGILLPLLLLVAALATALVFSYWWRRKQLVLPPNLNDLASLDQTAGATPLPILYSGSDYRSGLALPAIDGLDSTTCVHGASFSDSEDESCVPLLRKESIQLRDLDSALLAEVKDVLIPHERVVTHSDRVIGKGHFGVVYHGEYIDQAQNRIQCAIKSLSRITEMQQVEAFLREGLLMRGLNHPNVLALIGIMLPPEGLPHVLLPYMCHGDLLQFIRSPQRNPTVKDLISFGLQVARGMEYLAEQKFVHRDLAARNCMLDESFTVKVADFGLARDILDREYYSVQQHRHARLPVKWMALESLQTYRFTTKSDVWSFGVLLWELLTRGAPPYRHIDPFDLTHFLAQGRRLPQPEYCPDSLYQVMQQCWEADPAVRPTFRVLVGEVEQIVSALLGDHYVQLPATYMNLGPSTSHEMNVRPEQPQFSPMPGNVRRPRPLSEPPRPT
Take `CCN(CC)CCCCN1c2ccccc2Oc2ccc(Cl)cc21`: the residual activity worked out at 91%.
Regarding `c1ccc(-c2n[nH]c3c2oc2ccccc23)cc1`, the residual activity is 73%.
`N#CC(C#N)=C(N)/C(C#N)=C/c1ccc(O)cc1`: the residual activity was found to be 100%.
On to `Cc1nc2cc3nc(-c4cccs4)cnc3cc2n1C`, for which the residual activity was 97%.
On the same count and under the same terms, with `Cc1cc(Nc2nc(-c3ccccc3)nc3ccccc23)n[nH]1` the figure was 54%; with `Oc1ccc(Nc2nc(-c3ccc(Cl)cc3)cs2)cc1`, 106%; with `CC(=O)O/N=C1\C(=C2\C(=O)Nc3cc(Br)ccc32)Nc2ccccc21`, 89%.
The same measure, in the same setting: the value for `CCN(CC)C(=O)c1ccc(Nc2nc(OCC3CCCCC3)c3nc[nH]c3n2)cc1` was 42%; that for `CO[C@@H]1[C@H](N(C)C(=O)c2ccccc2)C[C@H]2O[C@]1(C)n1c3ccccc3c3c4c(c5c6ccccc6n2c5c31)C(=O)NC4` was 56%.
The same measure, in the same setting: the value for `Oc1ccc(-c2nc(-c3ccc(F)cc3)c(-c3ccncc3)[nH]2)cc1` was 68%; that for `CN(C)CCCn1cc(C2=C(c3c[nH]c4ccccc34)C(=O)NC2=O)c2ccccc21` was 87%; that for `COc1cc2ncnc(N3CCN(C(=O)Nc4ccc(Oc5ccccc5)cc4)CC3)c2cc1OC` was 20%.
For the compound `COc1cc2ncnc(Nc3ccc(NC(=O)c4ccccc4)cc3)c2cc1OC`, the residual activity was determined as 74%.
Still for that read-out and setting: the value for `O=C1NC(=O)c2cc(Nc3ccc(F)cc3)c(Nc3ccc(F)cc3)cc21` was 76%; that for `COc1cc2ncc(-c3ccccc3)nc2cc1OC` was 92%; that for `COc1cc2ncnc(Nc3ccc(Oc4ccccc4)cc3)c2cc1OC` was 59%.
Consider `NC(=O)c1ccc2[nH]c(-c3ccc(Oc4ccc(Cl)cc4)cc3)nc2c1`, for which the residual activity came to 84%.
Same read-out and setting: the value for `O=C1Nc2ccc(Br)cc2/C1=C\c1cc2c([nH]1)CCCC2` was 84%.
`CC(C)n1cnc2c(NCc3ccccc3)nc(NCCCO)nc21`: the residual activity worked out at 92%.
Regarding `CC#CC(=O)Nc1cc2c(Nc3ccc(F)c(Cl)c3)ncnc2cn1`, the residual activity was 76%.
Take `CC(=O)c1ccc(N2CCOCC2)cc1O`: the residual activity was found to be 77%.
Still for that read-out and setting: with `Oc1n[nH]c2nnc(-c3c(-c4ccccc4)nn4ccccc34)cc12` the figure was 53%; with `c1ccc2c(-c3ccncc3)c[nH]c2c1`, 65%; with `Nc1n[nH]c2nnc(-c3c(-c4ccccc4)nn4ccccc34)cc12`, 42%.
Still for that read-out and setting: the value for `O=C1NC(=O)/C(=C\c2ccc3nccnc3c2)S1` was 76%.
In the case of `COc1cccc(-c2cc(=O)c3ccccc3o2)c1N`, the residual activity is 97%.
On the same count and under the same terms, with `CO[C@H]1[C@@H](OC)C[C@H](C)[C@@H](OC)C2=CC(=O)C=C(NC(=O)/C(C)=C/C=C/[C@H](OC)[C@@H](OC(N)=O)/C(C)=C/[C@@H]1C)C2=O` the figure was 85%.
Consider `C[C@@H](N)[C@H]1CC[C@H](C(=O)Nc2ccncc2)CC1`, for which the residual activity stood at 101%.
The same measure, in the same setting: the value for `O=C1Nc2ccccc2/C1=C1/Nc2ccccc2/C1=N\OCCC(O)CO` (stereo unspecified) was 61%; that for `CC(C)n1cnc2/c(=N/c3cccc(Cl)c3)nc(NCCO)[nH]c21` was 70%.
`N#C/C(=C(\N)Sc1ccc(N)cc1)c1ccccc1C(F)(F)F`: the residual activity stood at 83%.

A further assay has as its target Proto-oncogene tyrosine-protein kinase ROS (Homo sapiens) (UniProt P08922). The settings on record: at 1 µM.
For the compound `CCN(CC)CCCCN1c2ccccc2Oc2ccc(Cl)cc21`, the residual activity was 100%.
The same measure, in the same setting: with `c1ccc(-c2n[nH]c3c2oc2ccccc23)cc1` the figure was 97%.
Same read-out and setting: with `N#CC(C#N)=C(N)/C(C#N)=C/c1ccc(O)cc1` the figure was 95%; with `Cc1nc2cc3nc(-c4cccs4)cnc3cc2n1C`, 109%; with `Oc1ccc(Nc2nc(-c3ccc(Cl)cc3)cs2)cc1`, 110%.
Consider `CC(=O)O/N=C1\C(=C2\C(=O)Nc3cc(Br)ccc32)Nc2ccccc21`, for which the residual activity came out at 100%.
Consider `CCN(CC)C(=O)c1ccc(Nc2nc(OCC3CCCCC3)c3nc[nH]c3n2)cc1`, for which the residual activity worked out at 95%.
The same measure, in the same setting: the value for `CO[C@@H]1[C@H](N(C)C(=O)c2ccccc2)C[C@H]2O[C@]1(C)n1c3ccccc3c3c4c(c5c6ccccc6n2c5c31)C(=O)NC4` was 63%.
Consider `Oc1ccc(-c2nc(-c3ccc(F)cc3)c(-c3ccncc3)[nH]2)cc1`, for which the residual activity turned out to be 115%.
Take `CN(C)CCCn1cc(C2=C(c3c[nH]c4ccccc34)C(=O)NC2=O)c2ccccc21`: the residual activity stood at 108%.
On the same count and under the same terms, the value for `COc1cc2ncnc(N3CCN(C(=O)Nc4ccc(Oc5ccccc5)cc4)CC3)c2cc1OC` was 81%; that for `COc1cc2ncnc(Nc3ccc(NC(=O)c4ccccc4)cc3)c2cc1OC` was 109%.
Still for that read-out and setting: with `O=C1NC(=O)c2cc(Nc3ccc(F)cc3)c(Nc3ccc(F)cc3)cc21` the figure was 94%.
On to `COc1cc2ncnc(Nc3ccc(Oc4ccccc4)cc3)c2cc1OC`, for which the residual activity stood at 102%.
The same measure, in the same setting: the value for `NC(=O)c1ccc2[nH]c(-c3ccc(Oc4ccc(Cl)cc4)cc3)nc2c1` was 92%; that for `CC(C)n1cnc2c(NCc3ccccc3)nc(NCCCO)nc21` was 96%.
Consider `c1ccc(-c2n[nH]cc2-c2ccnc3ccccc23)nc1`, for which the residual activity stood at 98%.
Same read-out and setting: the value for `CC#CC(=O)Nc1cc2c(Nc3ccc(F)c(Cl)c3)ncnc2cn1` was 94%; that for `CC(=O)c1ccc(N2CCOCC2)cc1O` was 94%; that for `Oc1n[nH]c2nnc(-c3c(-c4ccccc4)nn4ccccc34)cc12` was 91%.
Still for that read-out and setting: the value for `c1ccc2c(-c3ccncc3)c[nH]c2c1` was 88%; that for `Nc1n[nH]c2nnc(-c3c(-c4ccccc4)nn4ccccc34)cc12` was 91%.
On to `O=C1NC(=O)/C(=C\c2ccc3nccnc3c2)S1`, for which the residual activity was found to be 94%.
Same read-out and setting: with `COc1cccc(-c2cc(=O)c3ccccc3o2)c1N` the figure was 106%; with `CO[C@H]1[C@@H](OC)C[C@H](C)[C@@H](OC)C2=CC(=O)C=C(NC(=O)/C(C)=C/C=C/[C@H](OC)[C@@H](OC(N)=O)/C(C)=C/[C@@H]1C)C2=O`, 92%; with `Cc1cccc(-c2[nH]c(C(C)(C)C)nc2-c2ccc3c(c2)OCO3)n1`, 91%.
Same read-out and setting: the value for `C[C@@H](N)[C@H]1CC[C@H](C(=O)Nc2ccncc2)CC1` was 104%; that for `CC(C)n1cnc2/c(=N/c3cccc(Cl)c3)nc(NCCO)[nH]c21` was 77%; that for `N#C/C(=C(\N)Sc1ccc(N)cc1)c1ccccc1C(F)(F)F` was 100%.
Still for that read-out and setting: with `Cn1nc2c3c(cccc31)C(=O)c1ccccc1-2` the figure was 97%.
